Eleven compounds from PubChem BioAssay can be followed below.

Structures are written as SMILES.

For the test, the system named is Plasmodium falciparum Sir2 (PF13_0152, Sir2A). Briefly: Plasmodium falciparum Sir2A binding compounds – biochemical, small-molecule microarray, 635 nm fluorescence, primary screen (AID 1098).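 Further: score merges spot fluorescence intensity with its signal-to-noise ratio.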 The following applies: fluorescence 635 nm, higher = more signal.
For `COCCOC(=O)N1C(=O)[C@@]2(c3cc(C#CC4=CCCCC4)ccc31)[C@H](C(N)=O)[C@H]1C(=O)O[C@H](c3ccccc3)[C@H](c3ccccc3)N1[C@@H]2c1ccccc1OCCO`, the composite z-score is 1.46. Take `O=C1NC(=O)C2C1C=CC(C(O)c1ccco1)N2Nc1ccccn1` (stereo unspecified): the composite z-score came out at 0.76.

In the case of `CCCCN1CC=CC23O[C@@H]4/C=C\CCC(C)OC(=O)C4[C@H]2C(=O)N(C(CO)C(C)C)[C@@H]3C1=O` (stereo partly specified), the composite z-score was 1.73.

In turn, `CC=CC(O)C1C=CC2C(=O)N(c3ccccc3)C(=O)C2N1Nc1ccccc1F` (stereo unspecified) came in with a composite z-score of 0.32. For `COc1ccccc1CN1C(=O)c2ccccc2[C@](Cc2ccccc2I)(C(=O)NCC(F)(F)F)[C@@H]1c1ccc(CO)cc1`, the composite z-score came to 1.31.

As for `O=C1NC(=O)C2C1C=CC(C(O)c1c(F)cccc1Cl)N2Nc1ccc(Cl)cc1Cl` (stereo unspecified), the composite z-score came to 1.49. For the compound `COC(=O)[C@@]1(Cc2ccccc2)[C@H]2c3cc(C(=O)N(C)C)n(CCc4ccc(O)c(OC)c4)c3C[C@H]2CN1C(=O)c1ccccc1`, the composite z-score worked out at 0.0108. On to `CCCNC(=O)[C@@H]1c2ccccc2C(=O)N(C(C)C)[C@H]1c1ccc(CO)cc1`, for which the composite z-score stood at 0.32. Compound `[N-]=[N+]=Nc1ccccc1[C@H]1OC(c2ccc(OCCCO)cc2)=N[C@@]1(Cc1ccccc1)C(=O)N1CCCCC1` had a composite z-score of 0.813.

Compound `C=CCC(OC(C)=O)[C@@H]1[C@@H](N(Cc2cccc3ccccc23)C(=O)Cc2ccc(F)cc2)c2cc(OCCCO)ccc2N1C(=O)c1ccc2ccccc2n1` (stereo partly specified) gave a composite z-score of 0.12.

`C[N+](C)(C)CCCC[C@@H]1NC(=O)[C@H]2C[C@@H](C(=O)NCCCCCCN)[C@@H](c3ccc(O)cc3)N2C1=O` showed a composite z-score of 1.38.
